Data taken from PubChem BioAssay (NCATS).
Inconclusive results are not listed. The source made the active and inactive calls. The call rests on the fitted dose curve; in most records, active means well fitted inhibition curve with a large enough effect; inconclusive means small, poorly fitted or top-dose-only effect; inactive means flat fitted curve, though single readings scatter.

System: HACAT
Experiment: qHTS assay to identify novel small-molecules to repurpose for Merkel cell carcinoma treatment (AID 1296009); further: nearly all actives have a fitted effect of over 60% in size
Conditions: MCC and control cell lines, CellTiter-Glo viability, 72 h; at 44.8 µM (top of the series) unless noted
Method in brief: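 Cells exposed to NPC (8-point) and MIPE (11-point) compound dilutions for 72 hr at 37 degree celsius; viability read by CellTiter-Glo luminescence, normalized to no-cell and DMSO in-plate controls.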

Row | Compound | outcome
1 | COc1cc(C(=O)OC[C@@]2(O)CO[C@@H](O[C@H]3[C@H](Oc4ccc(O)cc4)O[C@H](CO)[C@@H](O)[C@@H]3O)[C@@H]2O)cc(OC)c1O | inactive [at 17.4 µM]
2 | COc1cc(C2Oc3c(OC)cc(CCCO)cc3C2CO)ccc1O (stereo not given) | inactive
3 | CC1(C)C[C@H]2C=C(C=O)[C@]3(C(=O)O)C[C@]3(C)[C@H]2C1 | inactive
4 | CC(C)=CCC[C@](C)(O[C@@H]1O[C@H](CO[C@@H]2OC[C@H](O)[C@H](O)[C@H]2O)[C@@H](O)[C@H](O)[C@H]1O)[C@H]1CC[C@]2(C)[C@@H]1[C@H](O)C[C@@H]1[C@@]3(C)CC[C@H](O[C@@H]4O[C@H](CO)[C@@H](O)[C@H](O)[C@H]4O[C@@H]4O[C@H](CO)[C@@H](O)[C@H](O)[C@H]4O)C(C)(C)[C@@H]3CC[C@]12C | inactive [at 17.4 µM]
5 | O=C(O)CC(CCc1ccccc1)OC1OC(CO)C(O)C(O)C1O (stereo not given) | inactive
6 | CC(C)(Oc1ccc(-c2nc3cc(Cl)ccc3s2)cc1)C(=O)O | inactive
7 | COc1c2c(c(C)c3c1C(=O)OC3)OC1(C)CC(O)C34OC(O)(CCC3(C)C1C2)OC4(C)C (stereo not given) | inactive [at 17.4 µM]
8 | C=C1C2(C)CC3C4(C)OC(C5OC56C4=CC(=O)OC6(C)C)C3(C)C13C(=O)OC(C)C3(O)C2=O (stereo not given) | inactive [at 17.4 µM]
9 | CC(=O)OC/C(=C/C(=O)O)CC[C@@H]1C(CO)=CC[C@@H]2C(C)(C)CCC[C@@]12C | inactive
10 | COc1cc(/C=C/c2ccccc2)c(C(=O)O)c(O)c1CC=C(C)C | inactive
